CHX counter: Cycloheximide Counterscreen for Small Molecule Inhibitors of Shiga Toxin; AID 2314, 2010; cell reporter, cycloheximide protein synthesis inhibition counterscreen; actives 12% (n = 300,000); max response, %; in the data active = max response mostly above about 13%, no sharp cut-off; inactive = mostly below about 14%; also: read at 38.3 µM for the half of the compounds with a filed dose; 0% is about no effect
Pf growth 48h: Primary qHTS for delayed death inhibitors of the malarial parasite plastid, 48 hour incubation | P. falciparum luciferase growth in erythrocytes, 48 h | Potency, µM (highest dose often 28.7 µM), for inactives: top-dose activity change, negative = inhibition, actives largely listed as inhibitors | actives 5.9% (n = 310,000) | AID 504832, 2011; also: potency is read from the fitted curve at half-maximal effect; % is scaled to controls: 0 for no effect and ±100 for the full control effect
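Firefly luciferase activity from engineered P. falciparum reports growth; inhibitors lower the luminescent signal. Cultures contained 2% hematocrit erythrocytes at 0.1% final parasitemia.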
HCMV inh: qHTS Assay for inhibitors of the human cytomegalovirus (HCMV); HFF cells, HCMV-luciferase reporter, 72 h; stronger effect = lower value; activity change, negative = inhibition, % at 57.5 µM; actives 4.5% (n = 410,000); AID 1259415, 2018; in the data active = activity change below about -60%; inconclusive = no clear call, values can overlap the other calls; inactive = above about -39%; also: % is scaled to controls: 0 for no effect and ±100 for the full control effect
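Inhibition of viral replication was scored as loss of reporter luminescence in HFFs infected with HCMV-luciferase (MOI 1 PFU/cell) for 72 h; compounds tested at 2 doses, normalized to buffer and Salinomycin controls.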
Pf growth 96h: Primary qHTS for delayed death inhibitors of the malarial parasite plastid, 96 hour incubation; P. falciparum luciferase reporter growth, 96 h; Potency, µM (top dose mostly 28.7 µM), for inactives: at the highest dose activity change, negative = inhibition, actives largely listed as inhibitors; AID 504834, 2011; actives 6.9% (n = 320,000); also: potency is read from the fitted curve at half-maximal effect; % is scaled to controls: 0 for no effect and ±100 for the full control effect
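Parasite growth measured via integrated firefly luciferase reporter in P. falciparum. Infected erythrocytes at 2% hematocrit, 0.05% parasitemia final were treated 96 hours at 37 C under 5% CO2, and luminescence was read.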
Shiga inhibitor: A qHTS for Small Molecule Inhibitors of Shiga Toxin | actives 9.2% (n = 290,000) | inhibition, % at 38.7 µM | AID 2315, 2010 | Vero cells, Shiga toxin protein synthesis inhibition reporter; in the data active = inhibition mostly above about 28%, no sharp cut-off; inactive = mostly below about 43%; also: 0% is about no effect
Active calls of the source: *; ? = inconclusive; · = no result given; + = active, no number. Shown are actives, neighbours in structure and some others; about 20% of the full set was active somewhere. Unless noted, calls follow the shape of the dose curve; as a rule, active = well fitted inhibition curve with a large enough effect; inconclusive = small, poorly fitted or top-dose-only effect, or another doubt; inactive = no such curve, though single readings can be large or run the other way.

SMILES	CHX counter	Pf growth 48h	HCMV inh	Pf growth 96h	Shiga inhibitor
CCOc1cc2[nH]c(=O)n(CCC(=O)N3CCN(c4ccccc4)CC3)c(=O)c2cc1OCC	·	·	-2	·	·
CCOc1ccc(NC(=O)CN2C(=O)CCSc3ccc(S(=O)(=O)N4CCCC4)cc32)cc1	-9	?	4	9%	-2
COc1cccc(OCc2nc3ccccc3n2CCOc2ccccc2)c1	·	·	32	·	·
COc1ccc(/C=C/c2nc(-c3ccccc3O)n[nH]2)cc1	70*	117%	129	282%	74*
CCN1CCN(C(c2ccccc2Cl)c2c(O)cc(C)n(CCOC)c2=O)CC1 (stereo not given)	·	·	0	·	·
Cc1ccc(NC(=S)NC(=O)c2cncc(Br)c2)c(C)c1	·	·	2	·	·
CCc1ccc(NC(=O)NCCCN2CCCC2=O)cc1	28*	38%	35	35%	31*
COC(=O)c1nnn(CC(=O)Nc2cc(F)ccc2F)c1C(=O)OC	·	·	-109*	·	·
CC(C)CN(c1ccccc1)S(=O)(=O)c1nnc(NC(=O)C2CCCCC2)s1	·	·	5	·	·
C=CCn1c(N)c(C(=O)Nc2ccc(C)cc2)sc1=S	30*	·	-91*	6%	15
CC(=O)Nc1sc2c(c1C(c1ccncc1)N1CCOCC1)CCCC2 (stereo not given)	1	4.7µM*	9	8.3µM*	-5
C=CCn1c(COc2ccc(F)cc2)nnc1SCC(=O)NC1CC1	·	0%	-20	12%	·
Cc1ccc(C(C(=O)NC2CCCC2)N(C(=O)CCC(=O)Nc2cc(C)on2)c2ccccc2)cc1 (stereo not given)	-1	-13%	18	-2%	-7
CC(OC(=O)C1=COCCO1)C(=O)NC1CCCC(C)C1C (stereo not given)	·	·	-15	·	·
O=C(NNc1nc(Nc2ccccc2)nc(N2CCOCC2)n1)Nc1ccc(Cl)cc1	12	10µM*	28	178%	-5
O=c1[nH]c(NCc2ccccc2)nc2c1CCC2	7	-21%	20	15µM*	-21
COc1ccccc1CNC(=O)c1ccc(S(=O)(=O)N2CCCC2)cc1	-1	-11%	0	10%	-14
COc1ccccc1CN1CC(C(=O)N(C)CCc2nc3ccc(F)cc3[nH]2)CCC1=O (stereo not given)	-2	-12%	-24	10µM*	-3
Cc1ccc(-c2[nH]ncc2CNCCc2cnn(-c3ccccc3)c2)cc1C	1	13µM*	3	?	-8
CC(C)(C)C1CCc2c(sc(NC(=O)C3c4ccccc4Oc4ccccc43)c2C(N)=O)C1 (stereo not given)	·	·	-23	·	·
CCN1CCN(c2ccc(NS(=O)(=O)c3c(C)nc4sccn4c3=O)cc2Cl)CC1	·	·	-68*	·	·
Cc1cc(-c2nc3ccccc3s2)ccc1N	·	·	-3	·	·
COc1ccc(/C=C/C(=O)OCC(=O)Nc2c(C)cccc2C)cc1	13	?	-24	10%	18
C[C@H]1[C@@H](NC(=O)Nc2cccc(C(F)(F)F)c2)CC[C@@]23CCCN2C(=O)CCC[C@@H]13	·	·	-11	·	·
CC1CCN(CCc2nc3cc(NC(=O)Nc4ccccc4)ccc3n2C)CC1	35*	6.6µM*	?	?	111*
SMILES	CHX counter	Pf growth 48h	HCMV inh	Pf growth 96h	Shiga inhibitor
Cc1cc(NC(=O)CSc2ccccc2)no1	-1	11%	-102*	·	43
Cc1ccc(C(=O)COc2ccccc2-c2ccccc2)cc1	7	?	-37	7%	12
N#Cc1ccc(NC(=O)COC(=O)CCNS(=O)(=O)c2ccccc2)cc1	45*	19%	9	42%	12
C=C(CN(C)C)C(=O)c1ccc(C)cc1C	·	·	-77*	·	·
c1nc(N2CCCCC2)c2[nH]cnc2n1	-5	-8%	-71*	13µM*	-14
O=C(Nc1ccc2c(c1)OCO2)OCc1ccccc1	25*	226%	129	·	81*
COc1ccc(N(C)S(=O)(=O)c2cccc(C(=O)Nc3ccc(N4CCOCC4)cc3)c2)cc1	·	8.3µM*	-31	?	·
CCC(=O)N1CCc2cc(Br)cc(S(=O)(=O)N3CCCC(C(=O)NCc4ccc(C)cc4)C3)c21 (stereo not given)	·	·	-6	·	·
COc1ccc(CN2CCC(=O)N([C@H](CO)CC(C)C)CC2)cc1	-3	9%	-20	37%	-2
S=C(Nc1ccccc1)Nc1cccc(Br)c1	7	9%	-33	-19%	2
Nc1nc(CSCc2ccccc2)nc(N2CCOCC2)n1	46*	85%	93	·	46*
CN(C)S(=O)(=O)c1ccc(C(=O)Nc2ccc(CCC(=O)N3CCCC3)cc2)cc1	-2	?	-20	-2%	-4
CC1(C)N=C(SCc2ccc(F)cc2)c2ccccc2N1	·	·	6	·	·
COc1ccc2c(c1)c1c(c(=O)n(-c3ccc(F)c(Cl)c3)c(=O)n1CC(N)=O)n2C	·	·	0	·	·
Cc1ccc(C(=O)Cn2nnc(-c3ccccc3)n2)cc1	21	38%	7	22%	82*
O=c1c2ccccc2c(-c2ccccc2)nn1-c1cc(Cl)ccc1[N+](=O)[O-]	-2	8.3µM*	?	?	-48
Nc1ccc(SCC(=O)Nc2cccc([N+](=O)[O-])c2)cc1	37*	31%	8	127%	51
C=CCc1ccccc1OCC(O)CN1CCN(c2ccc(C)cc2)CC1 (stereo not given)	-1	?	-11	9.3µM*	9
COc1ccc(CC(=O)NCc2cccc(CNC(=O)Cc3ccc(OC)c(OC)c3)c2)cc1OC	-3	-17%	17	8.3µM*	-10
Cc1ncsc1CCC(=O)N1CCCC(Nc2ccc(F)c(F)c2)C1 (stereo not given)	1	0%	-23	12µM*	-13
NCc1csc(Nc2ccc(C(=O)c3ccccc3)cc2)n1	·	·	5	·	·
CC(=O)N1CC(C)Sc2ccc(S(=O)(=O)NCCc3ccccc3)cc21 (stereo not given)	32*	38%	+	?	56*
Cc1cc(-c2nnco2)c(C)n1-c1ccc(F)cc1	12	64%	4	-3%	-4
CCN1CCN(c2nc3ccccn3c(=O)c2C=O)CC1	-2	16%	38	26%	-4
O=C(c1cccc(Cl)c1)c1nn(-c2ccccc2)c(=O)cc1C(F)(F)F	-2	?	-72*	13µM*	20
